Results on 40 compounds are retold here after PubChem BioAssay (EPA / NIEHS).

Records with an inconclusive call do not appear. Calls of active or inactive are those of the source. How the source made its calls: active means hit-call score of the fitted dose curve at least 0.9, where 1 is the maximum; inconclusive means response in the unintended direction; inactive means score below 0.9.

The nature of this assay: TOX21_p53_BLA_p5_viability: Viability Assessment in the Tox21 HCT-116 p53 Agonism Beta-lactamase Assay, Phase 5 (AID 2283600). The source says:
TOX21_p53_BLA_p5 is a cell-based, single-readout assay that uses HCT116, a human intestinal cell line, […] in a 1536-well plate.TOX21_p53_BLA_p5_viability is an assay readout measuring cellular ATP content and detected with CellTiter-Glo Luciferase-coupled ATP quantitation.TOX21_p53_BLA_p5_viability used a type of viability reporter where loss-of-signal activity can be used to understand changes in the cell viability. Furthermore, this assay endpoint can be referred to as a secondary readout, because this assay has produced multiple assay endpoints where this one serves a viability function. To generalize the intended target to other relatable targets, this assay endpoint is annotated to the cell cycle intended target family, where the subfamily is cytotoxicity.
Thawing Method: Place 14 mL of pre-warmed thaw medium into a 15 mL of conical tub. Remove the vial of cells to be thawed from liquid nitrogen and thaw rapidly by placing at 37C in a water bath with gentle agitation for 1-2 minutes. Decontaminate the vial by wiping with 70% ethanol before opening in a biological safety cabinet. Transfer the vial contents drop-wise into 14 mL of thaw medium in a sterile 15-mL conical tub. Centrifuge cells at 900 rpm for 4 minutes and resuspend in thaw medium. Transfer contents to the T75 tissue culture flask containing Thaw Medium and place flask in a humidified 37C/5% CO2 incubator. Switch to growth medium at first passage.Propagation Method: Aspirate medium, rinse once in DPBS, add 0.25% Trypsin/EDTA and swirl to coat the cell evenly. Add an equal volume of Growth Medium to inactivate Trypsin after 2-3 minutes incubation at 37C. Centrifuge cells at 900 rpm for 4 minutes and resuspend in growth medium. Cell should be passage or fed at least twice a week.Assay Protocol: Harvest cells from culture in growth medium and resuspend in assay medium. 2.2 Dispense 4000 cells/5 uL/well into 1536-well black/clear bottom plates using a Multidrop dispenser. After the cells were incubated at 37C for 5 hours, 23 nL of compounds dissolved in DMSO were transferred to the assay plate by a PinTool resulting in a 217-fold dilution. Incubate the plates for 16 hours at 37C, 5% CO2. Add 1 uL of 6X LiveBLAzer FRET B/G (CCF4-AM) Substrate Mixture to each well using a BioRAPTR dispenser and incubate the plates at room temperature for 2 hours. Measure fluorescence intensity at 460 and 530 nm emission and 405 nm excitation by an Envision detector. Data is expressed as the ratio of 460nm/530nm emissions. Add 4 uL of Cell-titer Glo to each well using BioRAPTR and incubate the plates at room temperature for […]. For cell viability readout that measures cytotoxicity, 4 ul/well of CellTiter-Glo reagent was added into the assay plates using a Flying Reagent Dispenser. After 30 min incubation at room temperature, the luminescence intensity in the plates was measured using a ViewLux plate reader.
`Cc1nnc2n1-c1sc(CCC(=O)N3CCOCC3)cc1C(c1ccccc1Cl)=NC2`: the call was inactive.
On the same count and under the same terms, then `O=CC=Cc1ccccc1`, with “inactive”; and `CCCCCCCCCCCC#N`, with “inactive”.
As usually defined, the AC50 is the concentration at which the activity in the assay is half-maximal. `C[C@@H]1O[C@@H](O[C@@H]2C=C3CC[C@@H]4[C@H](CC[C@]5(C)[C@@H](c6ccc(=O)oc6)CC[C@]45O)[C@@]3(C)CC2)[C@H](O)[C@H](O)[C@H]1O`: the AC50 was 0.0108 µM (active).
On to `CN(CCO)CCO`, for which the outcome was inactive.
As to `COc1ccc2c3c1O[C@H]1[C@H](O)CC[C@H]4[C@@H](C2)N(C)CC[C@@]341`, the outcome was inactive.
For `BrC(Br)Br`, the compound was classed as inactive.
As for `CC[C@H]1[C@@H]2C[C@H]3[C@@H]4N(C)c5ccccc5[C@]45C[C@@H](C2C5O)N3[C@@H]1O` (stereo not given in full), the result was inactive.
In the case of `CC(C)(C)NCC(O)c1ccccc1Cl` (stereo not given), the call was inactive.
Regarding `CCCCCCC#N`, the call was inactive.
`CN1C[C@H](C(=O)N[C@]2(C)O[C@@]3(O)[C@@H]4CCCN4C(=O)[C@H](Cc4ccccc4)N3C2=O)C=C2c3cccc4[nH]cc(c34)C[C@H]21`: the call was inactive.
With `CN1CC[C@]23c4c5ccc(O)c4O[C@H]2[C@@H](O)C=C[C@H]3[C@H]1C5`, the outcome was inactive.
As for `OCC(Br)CBr` (stereo not given), the outcome was inactive.
With `C=CCN(CC=C)C(=O)C(Cl)Cl`, the outcome was inactive.
As to `C=CCc1ccc(OC(=O)Cc2ccccc2)c(OC)c1`, the compound was called inactive.
For the compound `NC1(c2ccccc2)CCCCC1`, the outcome was inactive.
The same measure, in the same setting: then `CC(O)CN(CC(C)O)CC(C)O` (stereo not given), with “inactive”; and `O=C1CN(O)C(c2ccccc2)=c2cc(Cl)ccc2=N1`, with “inactive”; and `Cc1coc2c1CCC(C)C2` (stereo not given), with “inactive”.
On to `COC(=O)C1(O)c2ccccc2-c2ccccc21`, for which the call was inactive.
As for `CCOP(=S)(OCC)Oc1cc(Cl)c(Br)cc1Cl`, the call was inactive.
As for `NNC(=O)c1ccccc1`, the compound was called inactive.
Turning to `CCC(=O)O[C@H]1[C@@H](N2CCCCC2)C[C@H]2[C@@H]3CC[C@H]4C[C@H](OC(C)=O)[C@@H](N5CCCCC5)C[C@]4(C)[C@H]3CC[C@@]21C`, the outcome was inactive.
As to `CCOP(=S)(OCC)SC(CCl)N1C(=O)c2ccccc2C1=O` (stereo not given), the call was inactive.
As to `O=[N+]([O-])c1cc(Cl)c(Cl)c(Cl)c1`, the call was inactive.
Regarding `CNNC`, the outcome was inactive.
As to `CCCN(CC1CC1)c1c([N+](=O)[O-])cc(C(F)(F)F)cc1[N+](=O)[O-]`, the compound was classed as inactive.
With `C[C@H]1CC[C@]2(NC1)O[C@H]1C[C@H]3[C@@H]4CC[C@H]5C[C@@H](O[C@@H]6O[C@H](CO)[C@H](O[C@@H]7O[C@H](CO)[C@@H](O)[C@H](O[C@@H]8OC[C@@H](O)[C@H](O)[C@H]8O)[C@H]7O[C@@H]7O[C@H](CO)[C@@H](O)[C@H](O)[C@H]7O)[C@H](O)[C@H]6O)CC[C@]5(C)[C@H]4CC[C@]3(C)[C@H]1[C@@H]2C`, the half-maximal activity concentration (AC50) was 6.08 µM (active).
As to `CC(C)N(C(=O)SCC(Cl)=CCl)C(C)C`, the outcome was inactive.
On to `COP(N)(=S)Oc1ccccc1C(=O)OC(C)C` (stereo not given), for which the call was inactive.
In the case of `CCCC[N+](CCCC)(CCCC)CCCC`, the result was inactive.
Turning to `BrC(Br)C(Br)(Br)Br`, the compound was called inactive.
The same measure, in the same setting: then `COc1ccc2c(C(=O)c3ccc(Cl)cc3)c(C)n(CC(=O)O)c2c1`, with “inactive”; and `COc1ccccc1N1CCNCC1`, with “inactive”.
With `CN1C[C@@H](NS(=O)(=O)N(C)C)C[C@@H]2c3cccc4c3c(cn4C)C[C@H]21`, the call was inactive.
Regarding `COc1cc(CC(C)N)c(OC)cc1Br` (stereo not given), the result was inactive.
Consider `O=C(O)c1cc(Cl)ccc1Cl`, for which the compound was called inactive.
Regarding `[Cl-].[Cl-].[Sn+2]`, the call was inactive.
As for `O=c1c2ccccc2c(=O)c2c1cc(Cl)c1[nH]c3c([nH]c12)c(Cl)cc1c(=O)c2ccccc2c(=O)c13`, the result was inactive.
For `CC[N+]1(C)CCCC(OC(=O)C(O)(c2ccccc2)c2ccccc2)C1` (stereo not given), the compound was called inactive.
